Measurements published in PubChem BioAssay (NCI).
Several values for one entry are separate records, joined by “and”; a condition that tells them apart may be missing. Equal values may be shown once. This is part of a sample that, as a whole, favours compounds with a hit. Of some 83,000 tested, about 20% had one in any assay.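 48-hour exposure, single concentration, 96-well plates; percent growth endpoint where 0 means no net growth. Active: below 10.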 Activity calls are given as the source filed them.

System: MDA-MB-468 breast
Experiment: NCI-60 one-dose screen, 48 h (100 = growth as untreated, 0 = no growth, -100 = all killed)
Conditions: 10 µM unless noted

Row | Structure (SMILES) | growth
1 | CN(C)CCS(=O)(=O)CCN(C)C | 105% (inactive)
2 | Cc1nc(Nc2ccc(Cl)cc2)c2cnn(-c3ccccc3)c2n1 | 98.3% (inactive)
3 | NCCOc1ncccc1/C=C1\c2ccccc2-c2ccc([N+](=O)[O-])cc21 | -39.2% (active)
4 | NC(=O)c1ncn2c(=O)n(CCF)nnc12 | 48.4% (inactive)
5 | CCCCc1ccc(NC(=O)N(CCCl)N=O)cc1 | 91.4% (inactive)
6 | Oc1c(Cl)c2ccccc2c2ccccc12 | 112% (inactive)
7 | N#Cc1c(Nc2ccccc2)nc2n(c1=O)-c1ccccc1Sc1ccccc1-2 | 72.8% (inactive)
8 | N#CC(C#N)=Cc1c(-c2ccccc2)[nH]c2ccccc12 | 32% (inactive)
9 | CC(=O)Oc1cc(C)c(OC(C)=O)c(C)c1C | 47.1% (inactive)
10 | Cc1cc(N2CCCCC2)nc(N(CCCNc2ccnc3cc(Cl)ccc23)Cc2ccco2)n1 | 6.73% (active)
11 | O=C(Nc1ccc(-n2cc(-c3ccncc3)c(-c3ccc(Cl)c(O)c3)n2)cc1)c1ccc(Cl)c(Cl)c1 | 54.2% (inactive)
12 | Clc1ccc(C(SCc2ccccc2)SCc2ccccc2)cc1 | 77.7% (inactive)
13 | CN1c2ccccc2Sc2cc(C=C(C#N)C#N)ccc21 | -24.4% (active)
14 | COc1cc(C2C(C(=O)OCc3ccccc3)=C(C)NC(C)=C2C(=O)OCc2ccccc2)cc(OC)c1OC | 11.6% (inactive)
15 | O=C(Nc1ccc(-n2ccc3c(NC(=O)c4ccccc4)ncnc32)cc1)Nc1cccc(Cl)c1Cl | -35.7% (active)
16 | C/C(=C\CCc1ccoc1)CC/C=C(\C)CCCN1CCC(CO)CC1 | 14.5% (inactive)
17 | O=C(N/N=C/c1ccccc1O)C(=O)Nc1ccc(F)cc1 | 33% (inactive)
18 | Cc1cc(N(CCCNc2ccnc3cc(Cl)ccc23)Cc2ccc3c(c2)OCO3)nc(N2CCOCC2)n1 | -14.4% (active)
19 | Cc1c(NC(=O)c2sc3nc4c(cc3c2N)CN(Cc2ccccc2)CC4)cccc1C(F)(F)F | -5.77% (active)
20 | CCC(CCNc1cc(OC)cc2cccnc12)CN1C(=O)c2ccccc2C1=O (stereo not given) | 7.31% (active)

Row | Structure (SMILES) | growth
21 | O=C/C=C/c1ccc([N+](=O)[O-])cc1 | 108% (inactive)
22 | C[N+](C)(C/C=C/c1ccccc1)Cc1ccccc1 | 78.8% (inactive)
23 | NS(=O)(=O)c1ccc(N2CC(c3nc4ccccc4[nH]3)CC2=O)cc1 (stereo not given) | 113% (inactive)
24 | Oc1ccc(C(c2ccc(O)cc2)C(Cl)(Cl)Cl)cc1 | 90% (inactive)
25 | CCn1cc(-c2ccnc3[nH]c(-c4cccc(CN(C)C)c4)cc23)c(-c2ccc(NC(=O)N(C)C)cc2)n1 | 56.5% (inactive)
26 | Cc1ccc(NC(=O)CCl)cc1Cl | 108% (inactive)
27 | CN(C)c1ccc2nc3ccc(N)cc3[n+](-c3ccccc3)c2c1 | -28.6% (active) and 20.2% (inactive)
28 | CCCCCN1C=C/C(=C\C(=O)N(C)c2cccc3ccccc23)c2ccccc21 | 70.9% (inactive)
29 | Oc1ccc(CSc2nnc(-c3ccc(Oc4ccccc4)cc3)n2-c2ccccc2)c2cccnc12 | -2% (active)
30 | COC(=O)c1cc(=O)nc(N/N=C/c2ccccc2O)s1 | 98% (inactive)
31 | COc1ccc(/C=C\c2cc(OC)c(OC)c(OC)c2)cc1OCC(=O)Nc1nc2ccccc2s1 | 9.63% (active)
32 | CC1CN(C(C)C)C(=S)N(c2ccccc2)C1=O (stereo not given) | 84.3% (inactive)
33 | CCCCNc1nc(NC(C)(C)C)nc(NC(C)(C)C)n1 | 78.5% (inactive)
34 | N#Cc1nc(-c2ccccc2)oc1S(N)(=O)=O | 41.1% (inactive)
35 | CSC1=Nc2c(c(C)c(-c3ccccc3)n2CCCN2CCCCC2)C2=NC(=O)C[C@H](C)N12 | -18.6% (active)
36 | CCCC(OC(C)=O)c1ccc2c(c1)OCO2 (stereo not given) | 103% (inactive)
37 | CC(C)c1cc(C(=O)O)c(O)c(C(C)C)c1.CC(C)c1cc(C(=O)O)c(O)c(C(C)C)c1.[Mn] | 120% (inactive)
38 | COc1ccccc1/C=C1\COc2ccc(-c3ccccc3)cc2C1=O | 3.14% (active)
39 | c1cc2[nH]ncc2cc1-c1nc2ccc3[nH]ncc3c2c2c1CCCC2 | -3.32% (active)
40 | COC(=O)c1c(C)[nH]c(/C=C2\N=C(c3ccc[nH]3)C=C2OC)c1C | -69.4% (active)
